{"source": "PubChem BioAssay (NCI)", "note": "Compounds without any hit were thinned out: in the full panel of roughly 83,000, 20% have a hit.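 Step 1: grow cells in 96-well plates. Step 2: add test compound at a single concentration. Step 3: incubate 48 h. Step 4: record percent growth.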 Activity calls are given as the source filed them. The calls were made as follows: active = growth percent below 10; inactive = the rest."}
{"system": "MOLT-4 leukemia", "experiment": "NCI-60 one-dose screen, 48 h (100 = growth as untreated, 0 = no growth, -100 = all killed)", "conditions": "10 µM"}
{"smiles": "CC(C)OC(C(=O)O)c1ccccc1", "note": "(stereo unspecified)", "growth": "125% (inactive)"}
{"smiles": "CCCOC(=O)C(O)c1ccccc1", "note": "(stereo unspecified)", "growth": "110% (inactive)"}
{"smiles": "COc1ccccc1NC(=O)c1cc2cc(Br)ccc2cc1O", "growth": "-0.261% (active)"}
{"smiles": "OCCN1CCOCC1", "growth": "104% (inactive)"}
{"smiles": "OCC1OC(OC2C(O)C(CO)OC2(CO)OC2OC(CO)C(O)C(O)C2O)C(O)C(O)C1O", "note": "(stereo unspecified)", "growth": "126% (inactive)"}
{"smiles": "Cc1ccc(Cl)cc1NC(=O)N(C)CCO", "growth": "97.5% (inactive)"}
{"smiles": "CCOC(=O)C(O)C(O)C(=O)OCC", "note": "(stereo unspecified)", "growth": "104% (inactive)"}
{"smiles": "O=c1cc(-c2ccccc2)nc2cc(-c3ccco3)[nH]n12", "growth": "87% (inactive)"}
{"smiles": "S=c1[nH]ccn1-c1ccccc1Cl", "growth": "97.4% (inactive)"}
{"smiles": "C[N+](C)(C)C(=O)c1ccccc1", "growth": "103% (inactive)"}
{"smiles": "CCc1ccc(/C(C#N)=C/C=C/c2ccccc2)cc1", "growth": "20.7% (inactive)"}
{"smiles": "O=C(O)c1ccnc(Br)c1", "growth": "116% (inactive)"}
{"smiles": "S=c1nn[nH]c2ccccc12", "growth": "108% (inactive)"}
{"smiles": "O=[N+]([O-])c1ccc(CO)cc1", "growth": "100% (inactive)"}
{"smiles": "O=C1C=C(O)C(=O)C=C1O", "growth": "91.3% (inactive)"}
{"smiles": "C#Cc1cccc(NC(=O)c2ccc(Cl)cc2Cl)c1", "growth": "82.1% (inactive)"}
